From PubChem
Sampled rows, rich in hits. Any-hit rate of the full collection: about 3.1%.
VDR inhibitor: vitamin D3 receptor (human) inhibition. P11473. Potency, µM, without a hit: max response, negative = inhibition, most hits filed as inhibitors. VDR-SRC2-3 peptide fluorescence polarization, 2 h. 400,000 compounds, 0.93% hits; further: potency means the concentration at half of the fitted maximal effect; on the % scale 0 is the no-effect control and ±100 the full control effect
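Signal is fluorescence polarization, reporting how far test compounds block the interaction of VDR with the SRC2-3 coregulator peptide after a 2 h room-temperature incubation.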
PLK1 PBD block: PLK1 (human) polo-box domain binding inhibition | P53350 | Plk1 PBD binding of FITC phosphopeptide, fluorescence polarization | Potency, µM, for the others: max response, negative = inhibition, usual class: inhibitors | 360,000 compounds, 2.8% hits; further: potency means the concentration at half of the fitted maximal effect; series mostly up to about 57 µM; on the % scale 0 is the no-effect control and ±100 the full control effect; nearly all actives have a fitted effect of over 65% in size
uPA generation: blocks generation of uPA at the cell surface | AID 540303 | Potency, µM (doses to about 38.3 µM), for inactives: top-dose activity change, negative = inhibition, most hits filed as inhibitors | cell surface uPA generation assay, qHTS | 330,000 compounds, 0.31% hits; active means well fitted inhibition curve with a large enough effect; inconclusive means small, poorly fitted or top-dose-only effect; inactive means no such curve, though single readings can be large or run the other way; tested in mouse RAW 264.7 cells; further: potency means the concentration at half of the fitted maximal effect; on the % scale 0 is the no-effect control and ±100 the full control effect; nearly all actives have a fitted effect of over 55% in size
PTAP TSG101 blk: blocks PTAP/TSG101 interaction to inhibit HIV-1 budding | AID 493005 | 340,000 tested, under 10 active | Q99816 | Potency, µM (highest dose often 115 µM), inactives show at the highest dose activity change, negative = inhibition, actives largely listed as inhibitors | Fluorescence polarization, FITC-PTAP peptide / Tsg101 binding; active means well fitted inhibition curve with a large enough effect in the main read-out, with a control signal flat, not every such curve was filed as active; inconclusive means small, poorly fitted or top-dose-only effect, or effect the other way, or a change in a side signal; inactive means no such curve, though single readings can be large or run the other way; further: potency means the concentration at half of the fitted maximal effect; % of control where 0% means no effect
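FP read-out: FITC-PTAP peptide, 50 nM final, binding Tsg101 binding domain, 10 uM final; 20 min, r.t.; 10 mM HEPES pH 7.5, 0.15 M NaCl, 0.01% Tween 20, 3 mM EDTA, 0.1 mM TCEP.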
TSHR antagonist: human thyrotropin receptor antagonism | P16473 | 330,000 compounds, 0.2% hits | TSHR-expressing cells, TSH-stimulated cAMP HTRF, 2 h; active compounds read low | activity change, negative = inhibition, % at 11.5 µM | AID 504810;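 active means activity change below a set negative limit, meaning inhibition stronger than a set level, cut at about -70% in these data; inconclusive means activity change between two set negative limits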; further: on the % scale 0 is the no-effect control and ±100 the full control effect
Target sequence (P16473 whole entry, looked up): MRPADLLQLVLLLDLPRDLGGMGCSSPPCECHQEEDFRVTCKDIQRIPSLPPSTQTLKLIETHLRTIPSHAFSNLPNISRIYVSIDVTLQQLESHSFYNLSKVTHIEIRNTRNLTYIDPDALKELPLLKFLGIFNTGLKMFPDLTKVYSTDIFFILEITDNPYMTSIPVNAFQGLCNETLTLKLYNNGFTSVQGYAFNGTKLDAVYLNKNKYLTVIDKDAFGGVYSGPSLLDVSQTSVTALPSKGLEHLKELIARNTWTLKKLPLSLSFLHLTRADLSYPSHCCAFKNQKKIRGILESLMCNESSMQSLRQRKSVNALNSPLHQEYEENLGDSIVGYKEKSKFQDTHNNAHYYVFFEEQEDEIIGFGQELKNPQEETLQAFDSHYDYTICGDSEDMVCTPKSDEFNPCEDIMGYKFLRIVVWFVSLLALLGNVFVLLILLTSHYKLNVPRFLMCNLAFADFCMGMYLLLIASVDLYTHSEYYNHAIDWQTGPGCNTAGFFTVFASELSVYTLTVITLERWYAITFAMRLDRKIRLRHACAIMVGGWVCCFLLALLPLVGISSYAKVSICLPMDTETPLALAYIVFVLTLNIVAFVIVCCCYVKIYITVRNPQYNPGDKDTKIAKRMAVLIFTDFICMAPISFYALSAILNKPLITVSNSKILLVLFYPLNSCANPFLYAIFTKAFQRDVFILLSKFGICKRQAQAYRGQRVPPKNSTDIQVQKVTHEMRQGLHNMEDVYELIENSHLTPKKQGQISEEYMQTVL
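Cell-based HTRF cAMP assay; TSHR cells + compound, TSH EC80 (4nM final), 2 h, 37 deg C. Lysis with anti-cAMP cryptate and cAMP-d2, 30 min RT, read 665/620 nm.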
USP1 UbRho: validation of human USP1/UAF1 inhibitors | shares compounds with VDR inhibitor | Ub-Rhodamine cleavage, fluorescence kinetic read | Potency, µM (doses to about 114 µM), for the others: at the top dose activity change, negative = inhibition, hits mostly inhibitors | 50 compounds, 50% hits | AID 540327
VDR confirm: confirmation of human vitamin D receptor inhibitors. shares compounds with VDR inhibitor. VDR-coactivator inhibition assay, qHTS confirmation. Potency, µM, hits mostly inhibitors. 840 compounds, 89% hits; further: potency means the concentration at half of the fitted maximal effect
VDR FP: blocks human VDR-coactivator binding in fluorescein assay. shares compounds with VDR inhibitor. VDR-coactivator binding, fluorescein fluorescence polarization. Potency, µM (highest dose often 57.1 µM), inactives show top-dose activity change, negative = inhibition, hits mostly inhibitors. 840 compounds, 48% hits. AID 602200; further: potency means the concentration at half of the fitted maximal effect
VDR bla reporter: confirmation of human vitamin D receptor inhibitors in reporter cells; shares compounds with VDR inhibitor; VDR beta-lactamase reporter cells, FRET ratio; cells co-treated with VDR agonist LG190178; Potency, µM (series often up to 46.1 µM), inactives show at the highest dose activity change, negative = inhibition, usual class: inhibitors; 840 compounds, 23% hits; AID 602202; further: potency means the concentration at half of the fitted maximal effect; on the % scale 0 is the no-effect control and ±100 the full control effect
VDR cytotox: cytotoxic in counter-screen for VDR inhibitors. shares compounds with VDR inhibitor. 840 compounds, 18% hits. cytotoxicity counter-screen, cell viability, qHTS. Potency, µM (top dose mostly 48.3 µM), for the others: at the top dose activity change, negative = cytotoxicity, hits mostly cytotoxic;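 further: potency means the concentration at half of the fitted maximal effect; plate controls were DMSO for no effect and high-concentration cycloheximide for full effect; nearly all actives have a fitted effect of over 75% in size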
* marks the source's active call; other numbers are inactive results; [ ] = another dose, or the depositor's remark. Unless noted, the call rests on the fitted dose curve; in most records, active means well fitted curve in the direction sought with a large enough effect; inconclusive means small, poorly fitted or top-dose-only effect, or another doubt; inactive means no such curve, though single readings can be large; an effect the other way counts as inactive or inconclusive.

Screening CC[C@H](C)[C@H](NC(=O)CN)C(=O)N[C@@H](CC(C)C)C(=O)NCC(=O)N[C@@H](Cc1ccccc1)C(=O)N[C@H](C(=O)N[C@@H](Cc1ccccc1)C(=O)N[C@H](C(=O)N[C@@H](CC(C)C)C(=O)O)[C@@H](C)O)C(C)C returned VDR inhibitor 0%.
For C[C@@H]1O[C@H](C[N+](C)(C)C)C[C@@H]1O the results were VDR inhibitor -1%.
`CCOc1ccc(/C=C2/C(=O)NC(=O)N(CCc3ccc(F)cc3)C2=O)cc1` gave VDR inhibitor 79µM*, PLK1 PBD block 2.7µM*, uPA generation 1%, PTAP TSG101 blk -5%, TSHR antagonist 10, VDR confirm inconclusive, VDR FP 18µM*, VDR bla reporter 17% and VDR cytotox inconclusive.
CN1C(=O)C(=Cc2ccc(-c3cccc(Cl)c3)o2)C(=O)N(C)C1=O was read as TSHR antagonist -2.
Screening F/C(COc1ccc2c(c1)[nH]c1ccccc12)=C1/CN2CCC1CC2 returned VDR inhibitor 17%.
COc1ccc([N+](=O)[O-])c(S(=O)(=O)c2ccc(Cl)cc2)n1 was read as VDR inhibitor 32µM*, PLK1 PBD block 3µM*, uPA generation -18%, PTAP TSG101 blk 0%, TSHR antagonist 9, VDR confirm 3*, VDR FP inconclusive, VDR bla reporter 7.3µM* and VDR cytotox inconclusive.
For O=C(/C=C/c1ccccc1)NC(NC(=S)Nc1cc(Cl)ccc1Cl)C(Cl)(Cl)Cl (centres undefined) the results were VDR inhibitor 13%, PLK1 PBD block -5%, uPA generation inconclusive, PTAP TSG101 blk -12% and TSHR antagonist -13.
OCCN1CCN(CCCN2c3ccccc3Sc3ccc(C(F)(F)F)cc32)CC1 was read as VDR inhibitor -2%, PLK1 PBD block -27%, uPA generation inconclusive, PTAP TSG101 blk -1%, TSHR antagonist 24 and USP1 UbRho inconclusive.
`CC(C)(O)[C@@H]1[C@H]2OC(=O)[C@@H]1[C@]1(O)C[C@H]3O[C@]34C(=O)O[C@H]2[C@@]14C` (tested in a mixture with another compound) gave VDR inhibitor -1%.
`CCN(CC)C(=O)N[C@H]1C=C2c3cccc4[nH]cc(c34)C[C@@H]2N(C)C1` gave VDR inhibitor -9% and USP1 UbRho -9%[56.8 µM].
`O=C(O)[C@@H]1CSC(c2cccnc2)N1` (some centres undefined) gave VDR inhibitor -9%.
Screening COC(=O)Cn1cc(C=C2C(=O)N(C)C(=O)N(C)C2=O)c2ccccc21 returned VDR inhibitor -17%, PLK1 PBD block inconclusive, uPA generation 17%, PTAP TSG101 blk -26% and TSHR antagonist 12.
`CN1C2CCC1/C(=C/c1ccccn1)C(=O)/C2=C\c1ccccn1` gave VDR inhibitor 28µM*, PLK1 PBD block 27µM*, uPA generation -25%, PTAP TSG101 blk 0%, TSHR antagonist 6, VDR confirm 2.7*, VDR FP inconclusive, VDR bla reporter 2.1µM* and VDR cytotox 21µM*.
O=C(Nc1cc(Br)ccc1O)C1CC(c2ccccc2Cl)=NO1 (centres undefined) was read as VDR inhibitor 1%, PLK1 PBD block 6%, uPA generation inconclusive, PTAP TSG101 blk 0% and TSHR antagonist -2.
`CCC(C)n1c(=O)[nH]c(C)c(Br)c1=O` (centres undefined) gave VDR inhibitor 12%.
For Nc1nc(Sc2ccc([N+](=O)[O-])c3nonc23)c2[nH]cnc2n1 the results were VDR inhibitor 14µM*, PLK1 PBD block 1.5µM*, uPA generation -10%, PTAP TSG101 blk inconclusive, VDR confirm 3.4*, VDR FP inconclusive, VDR bla reporter inconclusive and VDR cytotox 11µM*.
Clc1ccc(C2CC3CCC2N3)cn1 (centres undefined) was read as VDR inhibitor 0%.
`COc1ccc(C(=O)/C=C2/C(=O)Nc3ccccc32)c(OC)c1` gave VDR inhibitor 35µM*, PLK1 PBD block inconclusive, uPA generation -19%, PTAP TSG101 blk 2%, TSHR antagonist -13, VDR confirm 21*, VDR FP inconclusive, VDR bla reporter inconclusive and VDR cytotox 13µM*.
Screening COC1=CC(=O)O[C@@H](/C=C\c2ccccc2)C1 returned VDR inhibitor 2%.
O=c1oc2ccccc2c(O)c1[C@H]1c2ccc(O)cc2Oc2c1c(=O)oc1ccccc21 was read as VDR inhibitor 79µM*, PLK1 PBD block inconclusive, uPA generation -5%, PTAP TSG101 blk -4%, TSHR antagonist -20, VDR confirm 30*, VDR FP inconclusive, VDR bla reporter 21µM* and VDR cytotox -31%.
Screening CS(=O)(=O)c1ncc(Cl)c(C(=O)Nc2ccc3ccccc3c2)n1 returned VDR inhibitor 13µM*, PLK1 PBD block 9.5µM*, uPA generation -19%, PTAP TSG101 blk -1%, TSHR antagonist inconclusive, VDR confirm 8.4*, VDR FP inconclusive, VDR bla reporter 16µM* and VDR cytotox inconclusive.
COc1cccc2c1C(=O)c1c(O)c3c(c(O)c1C2=O)CC(O)(C(C)=NO)CC3OC1CC(N)C(O)C(C)O1 (centres undefined) was read as VDR inhibitor -9%, PLK1 PBD block inconclusive, uPA generation -7% and PTAP TSG101 blk inconclusive.
Screening N[C@@]1(C(=O)O)CC[C@H](C(=O)O)C1 returned VDR inhibitor 9%.
